We go through 16 compounds from PubChem BioAssay.

Calls of active or inactive are those of the source.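 Rule for the calls, unless noted: active = compound that reduces growth-factor-driven endothelial tube area in a mixed cell culture, no cutoff stated; inactive = the rest.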

Assay [1] is described as follows: Wnt pathway potentiators raising nuclear beta-catenin – imaging, WNT3A-conditioned medium, mouse C2C12, NPC library, primary screen (AID 1117326; in the data active = nuclear beta-catenin stimulation mostly above about 4.2%, no sharp cut-off; inactive = mostly below about 10%; note: reference of the scale not given here). The conditions noted are these: stronger effect = higher value.
A short description of assay [2]: stimulators of insulin release from INS-1E, primary screen, cell-based, 5 mM glucose, NPC library (AID 1117329;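 active = compound raises insulin release from rat beta cells at 5 mM glucose, no numeric limit stated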; note: reference of the scale not given here). The conditions noted are these: rat INS-1E insulin secretion, at 10 µM, stronger effect = higher value.
Assay [3] in a line: growth inhibition of GSK3B-pretreated HCT116 cells – cell-based, CellTiter-Glo, 0.2 to 20 µM (AID 1117336;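 active = compounds lowering colon cancer cell viability after pretreatment blocking the GSK3B kinase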). The conditions noted are these: HCT116 viability after GSK3B inhibitor, at 20 µM, stronger effect = higher value.
A short description of assay [4]: inhibition of endothelial tube formation, primary screen, imaging, VEGF stimulated, CD31 staining, tube area, NPC library (AID 1117340). The conditions noted are these: VEGF-stimulated ADSC/ECFC co-culture, at 10 µM, stronger effect = higher value.
Assay [5] can be described thus: GLP1 release stimulators, primary, NCI-H716, NPC library (AID 1117341;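 active = compound raises GLP1 secretion from the human gut endocrine cells, with no numeric limit stated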; note: reference of the scale not given here). The conditions noted are these: NCI-H716 cells, at 10 µM, stronger effect = higher value.
Assay [6] is described as follows: HCT116 colon cancer cell growth inhibition, primary screen, CellTiter-Glo luminescence, NPC library (AID 1117342;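 active = compounds that lower survival of HCT116 colon cancer cells in the luminescence readout, no numeric limit stated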). The conditions noted are these: at 20 µM (top of the series). On the technique in general: In ATP-based viability assays light output follows the ATP content of the culture.
A short description of assay [7]: reduced SW480 viability measured with CellTiter-Glo, NPC library, primary (AID 1117343;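 active = compounds that lower viability of the colon cancer cells in the luminescence readout, with no numeric limit stated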). The conditions noted are these: CellTiter-Glo luminescence; at 20 µM (top of the series).
The nature of assay [8]: NPC library primary testing for decreased DLD-1 cell viability via CellTiter-Glo (AID 1117346;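 active = compounds that lower survival of DLD-1 colon cancer cells in the luminescence readout, no cutoff given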). The conditions noted are these: DLD-1 viability, CellTiter-Glo luminescence; at 20 µM (top of the series).

For the compound `CCC(C(=O)OCCN1CCOC(c2ccccc2)C1C)c1ccccc1` (centres undefined), the nuclear beta-catenin stimulation in assay [1] (at 10 µM) is 1% (inactive); in assay [1] (stimulation, at 2 µM), 1.6%. Besides, the insulin secretion stimulation in assay [2] was 1.7% (inactive). For the same compound, the viability decrease in assay [3] was -40.8% (inactive). In addition, in assay [4], the tube area decrease is 3.7% (inactive). The GLP1 secretion stimulation in assay [5] is 5.9% (inactive). Moreover, the inhibition of viability in assay [6] is 15.8% (inactive). Also, the viability decrease (inhibition) in assay [7] was -0.4% (inactive); in assay [8] it was 22.2% (inactive).

As for `CC(C)C[C@H](NC(=O)CNC(=O)[C@H](Cc1ccc(O)cc1)NC(=O)[C@H](CO)NC(=O)[C@H](Cc1c[nH]c2ccccc12)NC(=O)[C@H](Cc1cnc[nH]1)NC(=O)[C@@H]1CCC(=O)N1)C(=O)N[C@@H](CCCN=C(N)N)C(=O)N1CCC[C@H]1C(=O)NCC(N)=O` (stereo in doubt), the nuclear beta-catenin stimulation is -1% (inactive) in assay [1] (at 10 µM) and -0.5% in assay [1] (stimulation, at 2 µM). Moreover, the insulin secretion stimulation in assay [2] was -0.4% (inactive). For the same compound, in assay [3], the viability decrease is 0.3% (inactive). Further, the tube area decrease in assay [4] was 19.8% (inactive). In addition, in assay [5], the GLP1 secretion stimulation was 6% (inactive). Besides, the inhibition of viability in assay [6] is 6.7% (active). The viability decrease (inhibition) in assay [7] is 11.3% (inactive); in assay [8], -1.2% (inactive).

For the compound `CC(C)OP(=O)(CP(=O)(OC(C)C)OC(C)C)OC(C)C`, the nuclear beta-catenin stimulation in assay [1] (at 10 µM) was -0.3% (inactive); in assay [1] (stimulation, at 2 µM) it was 1.5%. In assay [2], the insulin secretion stimulation is 0.8% (inactive). Moreover, the viability decrease in assay [3] was -8.5% (inactive). For the same compound, the tube area decrease in assay [4] was 11.4% (inactive). The GLP1 secretion stimulation in assay [5] was -0.8% (inactive). For the same compound, the inhibition of viability in assay [6] was 1.5% (inactive). In addition, the viability decrease (inhibition) in assay [7] was -11.1% (inactive); in assay [8] it was 10.4% (inactive).

`CC(C)CCC[C@@H](C)[C@H]1CC[C@H]2[C@@H]3CC=C4C[C@@H](O)CC[C@]4(C)[C@@H]3CC[C@]12C`: the nuclear beta-catenin stimulation was -0.4% (inactive) in assay [1] (at 10 µM) and -1% in assay [1] (stimulation, at 2 µM). Moreover, in assay [2], the insulin secretion stimulation was 1% (inactive). In addition, the viability decrease in assay [3] is 26.9% (inactive). The tube area decrease in assay [4] is 37.5% (inactive). Also, in assay [5], the GLP1 secretion stimulation was -2.1% (inactive). The inhibition of viability in assay [6] was 43.2% (inactive). Besides, the viability decrease (inhibition) is 52.2% (active) in assay [7] and 41.9% (inactive) in assay [8].

Consider `CCN1C(=O)c2ccccc2C1Nc1ccc(OCCN2CCCCC2)cc1` (centres undefined), for which the nuclear beta-catenin stimulation was 0.7% (inactive) in assay [1] (at 10 µM) and 0.3% in assay [1] (stimulation, at 2 µM). Moreover, the insulin secretion stimulation in assay [2] was 18.5% (inactive). Also, the viability decrease in assay [3] was 10.5% (inactive). Further, the tube area decrease in assay [4] is 14.2% (inactive). For the same compound, the GLP1 secretion stimulation in assay [5] is 7.7% (inactive). Moreover, in assay [6], the inhibition of viability is 47.4% (inactive). Also, the values for the viability decrease (inhibition) in assay [7] and in assay [8] were 13.4% (inactive) and -3.1% (inactive), respectively.

Consider `FC1(F)C(F)(F)C(F)(F)C2(F)C(F)(F)C(F)(F)C(F)(F)C(F)(F)C2(F)C1(F)F` (centres undefined), for which the nuclear beta-catenin stimulation in assay [1] (at 10 µM) is -0.7% (inactive); in assay [1] (stimulation, at 2 µM), 0.3%. The insulin secretion stimulation in assay [2] is 1.3% (inactive). In addition, the viability decrease in assay [3] is 17% (inactive). Further, the tube area decrease in assay [4] was 10.2% (inactive). In addition, in assay [5], the GLP1 secretion stimulation is -0.8% (inactive). For the same compound, in assay [6], the inhibition of viability was -2.93% (inactive). Further, the viability decrease (inhibition) in assay [7] is 21.7% (inactive); in assay [8], -11.3% (inactive).

Consider `COc1ccccc1OCC1CNC(=O)O1` (centres undefined), for which the nuclear beta-catenin stimulation was -2% (inactive) in assay [1] (at 10 µM) and 0.2% in assay [1] (stimulation, at 2 µM). Also, the insulin secretion stimulation in assay [2] was 0.9% (inactive). The viability decrease in assay [3] was -16.8% (inactive). In assay [4], the tube area decrease is -6.7% (inactive). The GLP1 secretion stimulation in assay [5] was -1.6% (inactive). The inhibition of viability in assay [6] was 4.4% (inactive). The values for the viability decrease (inhibition) in assay [7] and in assay [8] were 15.3% (inactive) and -2.8% (inactive), respectively.

With `C[N+]1(CC2COC(c3ccccc3)(c3ccccc3)O2)CCCCC1` (centres undefined), the nuclear beta-catenin stimulation in assay [1] (at 10 µM) was 1.5% (inactive); in assay [1] (stimulation, at 2 µM), -0.6%. The insulin secretion stimulation in assay [2] was 6.4% (inactive). In assay [3], the viability decrease is 7.4% (inactive). For the same compound, the tube area decrease in assay [4] was -12.8% (inactive). The GLP1 secretion stimulation in assay [5] is 0.7% (inactive). For the same compound, in assay [6], the inhibition of viability was 23.2% (inactive). The viability decrease (inhibition) in assay [7] is 10.8% (inactive); in assay [8], 0.5% (inactive).

Take `CCCc1ccc(OCC(=O)N2CCN(C(=O)COc3ccc(CCC)cc3OC)CC2)c(OC)c1`: the nuclear beta-catenin stimulation in assay [1] (at 10 µM) was 0.8% (inactive); in assay [1] (stimulation, at 2 µM), 2.5%. For the same compound, the insulin secretion stimulation in assay [2] was 2.6% (inactive). Also, the viability decrease in assay [3] was -50.5% (inactive). In addition, the tube area decrease in assay [4] is 43.5% (active). For the same compound, the GLP1 secretion stimulation in assay [5] was 10.9% (inactive). The inhibition of viability in assay [6] was 48.2% (inactive). Further, the viability decrease (inhibition) in assay [7] is 97.2% (active); in assay [8] it was 101% (active).

Take `O=C1Cc2cc(Cl)ccc2N1`: the nuclear beta-catenin stimulation is -0.3% (inactive) in assay [1] (at 10 µM) and -1.5% in assay [1] (stimulation, at 2 µM). In addition, the insulin secretion stimulation in assay [2] was 1% (inactive). Also, in assay [3], the viability decrease was 4.9% (inactive). For the same compound, the tube area decrease in assay [4] was 2.8% (inactive). Moreover, the GLP1 secretion stimulation in assay [5] is 3.9% (inactive). In addition, in assay [6], the inhibition of viability was 8.4% (inactive). For the same compound, the viability decrease (inhibition) was -9.4% (inactive) in assay [7] and 2.7% (inactive) in assay [8].

On to `Nc1ccc2c(c1)CN1C(=O)c3ccccc3C1=N2`, for which the nuclear beta-catenin stimulation was 3.6% (inactive) in assay [1] (at 10 µM) and -0.3% in assay [1] (stimulation, at 2 µM). In addition, the insulin secretion stimulation in assay [2] was 4.2% (inactive). In addition, the viability decrease in assay [3] was 44.4% (inactive). The tube area decrease in assay [4] was 44.6% (active). Also, the GLP1 secretion stimulation in assay [5] is 2% (inactive). Moreover, in assay [6], the inhibition of viability is 13.1% (inactive). The results for the viability decrease (inhibition) in assay [7] and in assay [8] were 79.4% (active) and 28.1% (inactive), respectively.

With `Nc1cc(C(F)(F)F)ccc1S`, the nuclear beta-catenin stimulation in assay [1] (at 10 µM) was 0% (inactive); in assay [1] (stimulation, at 2 µM) it was -0.9%. Also, the insulin secretion stimulation in assay [2] was 4.4% (inactive). Besides, the viability decrease in assay [3] was 2.3% (inactive). Moreover, the tube area decrease in assay [4] is 44.8% (active). The GLP1 secretion stimulation in assay [5] is 20.5% (active). For the same compound, the inhibition of viability in assay [6] is 16.7% (inactive). Also, the viability decrease (inhibition) in assay [7] was -4.3% (inactive); in assay [8] it was 20.8% (inactive).

As for `C[C@H](N)C(=O)N[C@@H](C)C(=O)NC1[C@H]2CN(c3nc4c(cc3F)c(=O)c(C(=O)O)cn4-c3ccc(F)cc3F)C[C@@H]12` (some centres undefined), the nuclear beta-catenin stimulation was 0.2% (inactive) in assay [1] (at 10 µM) and -2.1% in assay [1] (stimulation, at 2 µM). Also, the insulin secretion stimulation in assay [2] is 3.4% (inactive). Moreover, in assay [3], the viability decrease was 80.7% (active). Besides, the tube area decrease in assay [4] was 1.8% (inactive). Also, in assay [5], the GLP1 secretion stimulation was 0.7% (inactive). Also, the inhibition of viability in assay [6] was 27.2% (inactive). Moreover, the viability decrease (inhibition) in assay [7] is 2.9% (inactive); in assay [8] it was -9.3% (inactive).

Consider `CCCCCCCCCCCCCCCCCCN(C)C`, for which the nuclear beta-catenin stimulation was -0.6% (inactive) in assay [1] (at 10 µM) and -1.1% in assay [1] (stimulation, at 2 µM). Further, in assay [2], the insulin secretion stimulation was 0.9% (inactive). Further, the viability decrease in assay [3] is 1.2% (inactive). In addition, the tube area decrease in assay [4] was -8% (inactive). Moreover, the GLP1 secretion stimulation in assay [5] is -0.1% (inactive). For the same compound, the inhibition of viability in assay [6] was 43.3% (inactive). Also, the values for the viability decrease (inhibition) in assay [7] and in assay [8] were -27.7% (inactive) and -0.1% (inactive), respectively.

As to `COc1cc2c(cc1OC)C(=O)CC2`, the nuclear beta-catenin stimulation in assay [1] (at 10 µM) is 0.3% (inactive); in assay [1] (stimulation, at 2 µM) it was 2%. In addition, the insulin secretion stimulation in assay [2] is 0.2% (inactive). In addition, the viability decrease in assay [3] is -1.6% (inactive). The tube area decrease in assay [4] is 3.8% (inactive). Also, the GLP1 secretion stimulation in assay [5] is 3.1% (inactive). The inhibition of viability in assay [6] was -8.1% (inactive). The viability decrease (inhibition) in assay [7] is 4.2% (inactive); in assay [8] it was 14.9% (inactive).

Turning to `CCCCC/C=C\C/C=C\CCCCCCCC(=O)NC(C)c1ccccc1` (centres undefined), the nuclear beta-catenin stimulation was 0.2% (inactive) in assay [1] (at 10 µM) and 2.1% in assay [1] (stimulation, at 2 µM). For the same compound, in assay [2], the insulin secretion stimulation was 1% (inactive). The viability decrease in assay [3] is 23.3% (inactive). Also, the tube area decrease in assay [4] was -5.3% (inactive). Also, the GLP1 secretion stimulation in assay [5] was 0.2% (inactive). Moreover, in assay [6], the inhibition of viability is 52% (active). Besides, the viability decrease (inhibition) was 13.5% (inactive) in assay [7] and 3.3% (inactive) in assay [8].
